# Screens (PubChem BioAssay)
# The entries come from a sample that favours hits as a whole.
# Methyltransferases – Primary Screen for Target Class Profiling of Small Molecule Inhibitors of Methyltransferases | purified enzyme, MTase-Glo SAH luminescence; hits give low values | calls only at 40 µM | 25,000 compounds, 3.9% hits; call rule not given here
#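 Each enzyme was assayed with SAM and its substrate. SAH formation detected by MTase-Glo luminescence; single-point 40 uM screen[…].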
# An asterisk follows results filed as active; i = inactive; + = active, no number; ! = not confirmed by another sample. % is set by controls: 0 for no effect and ±100 for the full control effect.
SMILES,Methyltransferases
CC1CCN(CCCNC(=O)CCc2nnc3n(Cc4ccc(Cl)cc4)c(=O)c4ccccc4n23)CC1,+
CCCn1c(=O)c2ccc(C(=O)NC3CCCC3)cc2n2c(SCC(=O)c3ccc(OC)cc3)nnc12,i
N#Cc1ccc(-c2csc(NN=C3CCCC3)n2)cc1,+!
Cc1ccc2c(c1)C=Cc1cc(C)ccc1C2c1cn(Cc2ccc(C(=O)Nc3nn[nH]n3)o2)c(=O)[nH]c1=S,+
CCC(C)NC(=O)c1ccc2c(=O)n(CC(C)C)c3nn(CC(=O)Nc4ccccc4)c(=O)n3c2c1 (configuration not stated),i
CCOC(=O)c1cc2n(n1)CC(C)(C(=O)NC1CCCC1)N(c1cc(Cl)ccc1C)C2=O (configuration not stated),i
C=Cc1ccc(CSc2nnc3n(CCC)c(=O)c4cc(Cl)ccc4n23)cc1,i
O=C(O)C1(Cc2cccc(Nc3nccs3)n2)CCC(Oc2cccc(Cl)c2F)CC1 (configuration not stated),+!
O=C(O)c1ccc(O)c2ncc(N3CCCN(CCc4cccc5ccccc45)CC3)cc12,+
COC(=O)c1ccc2c(=O)[nH]c3c(C(=O)NCCC(C)C)sc(=S)n3c2c1,i
Cc1ccc(NC(=O)Cn2nc3n(CCC(C)C)c(=O)c4ccc(C(=O)NCC(C)C)cc4n3c2=O)cc1,i
NC(=O)C1CCN(C(=O)CCc2nnc3n(Cc4ccc(Cl)cc4)c(=O)c4ccccc4n23)CC1,i
COc1cccc(CNC(=O)c2cc3n(n2)CC(C)(C(=O)NCc2ccc(C)cc2)N(C)C3=O)c1 (configuration not stated),i
Oc1ccc([C@@H]2Oc3ccc(O)cc3[C@@H]3CCC[C@@H]32)cc1,i
CN1CCC(c2c[nH]c3ccc(NC(=O)c4ccc(F)cc4)cc23)CC1,+
Clc1ccc(C2Nc3ccc4ccccc4c3C3C=CCC32)cc1 (configuration not stated),i
CC(=O)Nc1c2n(c3ccc(F)cc13)CC(C)(C(=O)NC1CCCC1)N(c1ccc(F)cc1)C2=O (configuration not stated),i
CCN(CC)CCCCCCNc1cc(OC)cc2c(C)ccnc12,+
CCc1c(Cl)c(O)c(Cl)c(O)c1C(=O)O[C@H]1[C@H](O)[C@H](OC)[C@H](OC/C2=C\C=C\C[C@H](O)/C(C)=C\[C@H](CC)[C@@H](O[C@@H]3OC(C)(C)[C@@H](OC(=O)C(C)C)[C@H](O)[C@@H]3O)/C(C)=C/C(C)=C/C[C@@H]([C@@H](C)O)OC2=O)O[C@@H]1C,+
COc1ccc2cc3n(c2c1)CC(C)(C(=O)NC1CCCC1)N(c1cccc(F)c1)C3=O (configuration not stated),i
CCOc1ccc(CNC(=O)c2cc3n(n2)CC(C)(C(=O)NCc2ccc(C)cc2)N(C)C3=O)cc1 (configuration not stated),i
CN1CCc2cc(NC(=O)Nc3cccnc3)ccc21,i
CCCNC(=O)N1CCn2cccc2C1C(C)C (configuration not stated),i
Cn1ccc2cc3c(cc21)CCN3C(=O)Nc1cccnc1,+
CCC(C)C(=O)OC1CC(O)C23C4OCC5(C(O)CC2C1(C)C(O)O4)C3C(=O)C(O)C1(C)C(O)(c2ccoc2)CC2OC251 (configuration not stated),+
SMILES,Methyltransferases
COc1ccc(OC)c(S(=O)(=O)N2CCCCC2)c1,i
CCC(Nc1ncnc2nc[nH]c12)c1nc2cccc(F)c2c(=O)n1-c1ccccc1 (configuration not stated),i
CCCN1C(=O)c2cc3ccccc3n2CC1(C)C(=O)NC1CCCCCC1 (configuration not stated),i
CN1CCOc2c(C(=O)NCc3cnn(C)c3)cc(-c3ccc([S+](C)(=O)[O-])cc3)cc21,i
Cc1ccc(C)c(-c2cc(C(F)(F)F)nn2-c2ccc(S(N)(=O)=O)cc2)c1,+
O=C(c1ccccc1)N1CC2(CCCN2Cc2cccnc2)Cc2ccccc21 (configuration not stated),i
O=C(Nc1nn(Cc2ccccc2)c2cccc(N3CCOCC3)c12)C1CCC1,i
CC1CCC2(C)C(CC(O)C(O)C23CO3)C1(C)CCC1=CC(=O)OC1O (configuration not stated),i
CCOC(=O)c1cc2n(n1)CC(C)(C(=O)NC1CCC(C)CC1)N(c1ccc(Cl)cc1C)C2=O (configuration not stated),i
CC(C)c1cc2n(n1)CC(C)(C(=O)NC1CCCCC1)N(Cc1ccccc1Cl)C2=O (configuration not stated),i
CCN1CCN(C(=O)c2cc3n(n2)CC(C)(C(=O)NC2CCCCC2)N(C)C3=O)CC1 (configuration not stated),i
Fc1ccc(N2CCCCC2)c(NC(=S)c2ccncc2)c1,+
COc1ccc(NC(=O)CCc2nnc3n(Cc4ccc(Cl)cc4)c(=O)c4ccccc4n23)cc1OC,i
COc1ccc2c(c1)C(COCc1ccc(C(=O)O)cc1)=CC(C)(C)CO2,i
COC(=O)c1ccccc1NC(=O)c1ncn2c1C(=O)N(C1CC1)C(C)(C(=O)NCc1ccc(F)cc1)C2 (configuration not stated),i
CCOC(=O)CCN(C(=O)c1ccc2c(c1)nc(CNc1ccc(C(=N)N)cc1)n2C)c1ccccn1,+
CCCc1cc2c(-c3ccccc3)cc(=O)oc2cc1OCc1ccc(C(=O)O)o1,+
N#Cc1cccnc1-c1cccc(C(=O)NCCNC(=O)c2ccccc2)c1,i
CCCn1c(=O)c2ccc(C(=O)NC3CCCCC3)cc2n2c(=O)n(CC(=O)Nc3cccc(C)c3)nc12,i
CC(C)OCCCNC(=O)C1(C)Cn2c(cc3ccccc32)C(=O)N1Cc1cccc(Cl)c1 (configuration not stated),i
CCC(C)NC(=O)Cn1nc2n(CC(C)C)c(=O)c3ccc(C(=O)NC4CCCCC4)cc3n2c1=O (configuration not stated),i
Cc1ccccc1-n1c(Cn2nc(-c3cccc(O)c3)c3c(N)ncnc32)nc2cccc(C)c2c1=O,+
Cc1ccc(N2C(=O)c3cc(-c4cccs4)nn3CC2(C)C(=O)NC2CCCCC2)cc1 (configuration not stated),i
CC(CNC(=O)CCc1nnc2n(Cc3ccccc3Cl)c(=O)c3ccccc3n12)c1ccccc1 (configuration not stated),i
CCc1csc(CNc2cc(C3CC(O)C3)nc(N)n2)n1 (configuration not stated),i
COc1ccc(CCN2C(=O)c3cc4ccccc4n3CC2(C)C(=O)NCc2ccccc2)cc1OC (configuration not stated),i
